# Laboratory results taken from PubChem BioAssay.
# Results filed as inconclusive are left out. Activity calls are given as the source filed them.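 How the source made its calls, unless noted: active means percent response above a set limit, the screen-wide mean plus 3 SD (cut at about 130% in these data); inactive means the rest.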
# Key:
# [1] = yeast TOR pathway RPL19A-GFP modulators, primary screen, cell-based, S. cerevisiae, multiplex flow cytometry (AID 1862; in the data active means percent of DMSO control GFP below about 86%;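 further: lower values mimic rapamycin by blocking the RPL19A rise seen in DMSO cells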); settings: S. cerevisiae RPL19A-GFP strain, flow cytometry fluorescence, 3 h; at 10 µM; stronger effect = lower value
# [2] = modulators of MEP2-GFP levels in yeast, primary screen, S. cerevisiae, multiplex flow cytometry (AID 1867;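 active means GFP response, as percent of the DMSO control, above the screen-wide mean plus 3 SD, about 139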;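 further: median GFP channel fluorescence of barcode-gated MEP2-GFP cells measured by flow cytometry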); settings: S. cerevisiae MEP2-GFP strain, 3 h, at 10 µM, stronger effect = higher value, 100% means same as DMSO wells
# [3] = modulators of CIT2-GFP expression in yeast, primary screen, S. cerevisiae, GFP fusion, multiplex flow cytometry (AID 1870); settings: 3 h, at 10 µM, stronger effect = higher value;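 further: barcoded CIT2-GFP strain pooled with four other GFP strains with rapamycin as positive control; median GFP fluorescence per well over plate mean of DMSO wells so 100% = DMSO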
# [4] = modulators of LAP4-GFP expression in yeast, primary screen, S. cerevisiae, multiplex flow cytometry (AID 1873;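 active means GFP signal, as percent of the solvent control, above the screen mean plus 3 SD, about 149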); settings: 3 h, at 10 µM, stronger effect = higher value
# [5] = modulators of AGP1-GFP expression in yeast TOR pathway, primary screen, cell-based, multiplex flow cytometry, S. cerevisiae (AID 1887;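 active means GFP signal above the screen-wide mean plus 3 SD, that is over about 124.5% of the solvent control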;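 further: AGP1-GFP fusion strain of S. cerevisiae within a five-strain barcoded multiplex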); settings: 3 h, at 10 µM, stronger effect = higher value
# [6] = inhibitors of CD8+ T cell-vesicle binding, pilot screen, LFA-1/ICAM-1 modulator project, MLPCN validation set, flow cytometry (AID 2523;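 active means response below a set limit, under 55% cells CD8-positive and vesicle-bound, and CD8 cells' 90th-percentile brightness under 279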;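 on vesicle binding response: mean PE anti-B7-1 fluorescence of CD8+ cells relative to row control; 100% = QL9-loaded vesicles with DMSO vehicle in the same plate row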); settings: 2C mouse CD8+ T cells, at 7 µM, stronger effect = lower value; double positive events: measured here: CD8+/vesicle+ event percentage
# [7] = biological target: Integrin beta-1 (Homo sapiens) + Integrin alpha-4 (Homo sapiens) (UniProt P13612+P05556); test: inhibition of HUTS-21 binding to VLA-4, pilot screen, VLA-4 allosteric modulator project, U937 cells, HUTS-21 mAb, flow cytometry, validation set (AID 2674;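 active means inhibition above 50%, about 3 SD of the validation set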;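 further: antibody binding induced by the VLA-4 ligand LDV present at three times its Kd; 0% = LDV ligand with antibody and no compound and 100% = antibody without LDV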); settings: HUTS-21 LIBS mAb binding, at 6.7 µM, stronger effect = higher value, binding induced by LDV ligand
# Sequence of Integrin beta-1 (Homo sapiens) + Integrin alpha-4 (Homo sapiens) (P05556 whole entry, looked up): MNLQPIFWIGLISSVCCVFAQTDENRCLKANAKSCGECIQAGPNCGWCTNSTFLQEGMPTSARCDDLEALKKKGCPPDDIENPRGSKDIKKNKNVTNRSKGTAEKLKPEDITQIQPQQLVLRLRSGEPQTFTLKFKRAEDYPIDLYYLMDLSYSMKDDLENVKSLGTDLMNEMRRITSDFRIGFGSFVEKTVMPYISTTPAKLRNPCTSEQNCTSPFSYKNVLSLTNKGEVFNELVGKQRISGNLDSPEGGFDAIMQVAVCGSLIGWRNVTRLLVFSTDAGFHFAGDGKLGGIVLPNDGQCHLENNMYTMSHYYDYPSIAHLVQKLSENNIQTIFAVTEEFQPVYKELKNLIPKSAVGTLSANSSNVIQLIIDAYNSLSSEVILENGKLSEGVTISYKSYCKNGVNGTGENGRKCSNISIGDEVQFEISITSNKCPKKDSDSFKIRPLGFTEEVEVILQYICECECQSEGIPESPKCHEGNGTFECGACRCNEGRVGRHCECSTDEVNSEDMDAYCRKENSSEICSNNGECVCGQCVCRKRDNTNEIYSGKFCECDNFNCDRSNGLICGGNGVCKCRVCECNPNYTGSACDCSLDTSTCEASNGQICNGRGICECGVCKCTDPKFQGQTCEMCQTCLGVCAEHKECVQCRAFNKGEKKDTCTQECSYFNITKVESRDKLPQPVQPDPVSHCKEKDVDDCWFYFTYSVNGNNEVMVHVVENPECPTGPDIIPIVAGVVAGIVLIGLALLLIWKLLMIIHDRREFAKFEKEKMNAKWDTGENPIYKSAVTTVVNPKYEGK
# Sequence of Integrin beta-1 (Homo sapiens) + Integrin alpha-4 (Homo sapiens) (P13612 whole entry, looked up): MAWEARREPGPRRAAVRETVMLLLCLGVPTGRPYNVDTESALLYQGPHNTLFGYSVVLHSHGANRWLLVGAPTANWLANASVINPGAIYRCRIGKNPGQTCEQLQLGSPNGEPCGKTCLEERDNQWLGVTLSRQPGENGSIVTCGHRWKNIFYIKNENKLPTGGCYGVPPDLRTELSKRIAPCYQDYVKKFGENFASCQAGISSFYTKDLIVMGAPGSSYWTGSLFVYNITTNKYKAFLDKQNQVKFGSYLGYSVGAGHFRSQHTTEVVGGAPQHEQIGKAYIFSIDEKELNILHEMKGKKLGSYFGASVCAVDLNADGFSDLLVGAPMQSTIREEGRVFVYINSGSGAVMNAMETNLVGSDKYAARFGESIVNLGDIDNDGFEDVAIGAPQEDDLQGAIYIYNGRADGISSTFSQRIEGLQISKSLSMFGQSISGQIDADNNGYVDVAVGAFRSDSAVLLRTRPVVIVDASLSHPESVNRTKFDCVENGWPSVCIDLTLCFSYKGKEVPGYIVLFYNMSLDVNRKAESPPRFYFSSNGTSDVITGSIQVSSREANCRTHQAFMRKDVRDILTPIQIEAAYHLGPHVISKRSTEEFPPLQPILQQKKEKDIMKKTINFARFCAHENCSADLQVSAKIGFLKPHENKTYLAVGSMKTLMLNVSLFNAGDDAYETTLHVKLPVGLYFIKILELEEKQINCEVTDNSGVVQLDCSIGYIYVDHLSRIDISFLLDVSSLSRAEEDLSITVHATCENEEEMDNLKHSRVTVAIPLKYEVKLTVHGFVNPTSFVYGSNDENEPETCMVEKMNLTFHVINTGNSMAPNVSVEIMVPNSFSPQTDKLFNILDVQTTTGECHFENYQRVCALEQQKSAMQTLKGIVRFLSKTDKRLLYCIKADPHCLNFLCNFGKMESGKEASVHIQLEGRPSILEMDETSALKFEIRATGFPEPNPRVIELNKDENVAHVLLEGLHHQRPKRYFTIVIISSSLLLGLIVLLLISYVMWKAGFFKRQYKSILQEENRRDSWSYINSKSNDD
# [8] = superoxide lowering in aged yeast cells, pilot screen, validation compound set (AID 2706;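 active means superoxide response below 65% of plate, a cut near 3 SD across the whole screen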;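 further: yeast exposed to compound for one week at 30 degrees C before staining; 100% = mean of all compound wells on the same plate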); settings: S. cerevisiae aging, superoxide DHE fluorescence; at 10 µM; stronger effect = lower value
# [9] = biological target: Beta-adrenergic receptor kinase 1 (Homo sapiens) (UniProt P25098); test: GRK2 binders displacing RNA aptamer, biochemical, validation, human GRK2, bead flow cytometry (AID 488806;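 active means aptamer binding inhibition above 30%, about 3 SD of noise from non-fluorescent compounds; inactive means inhibition at or below 30%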); settings: bead-bound GRK2, FAM-aptamer displacement, at 10 µM, stronger effect = higher value
# Sequence of Beta-adrenergic receptor kinase 1 (Homo sapiens) (P25098 whole entry, looked up): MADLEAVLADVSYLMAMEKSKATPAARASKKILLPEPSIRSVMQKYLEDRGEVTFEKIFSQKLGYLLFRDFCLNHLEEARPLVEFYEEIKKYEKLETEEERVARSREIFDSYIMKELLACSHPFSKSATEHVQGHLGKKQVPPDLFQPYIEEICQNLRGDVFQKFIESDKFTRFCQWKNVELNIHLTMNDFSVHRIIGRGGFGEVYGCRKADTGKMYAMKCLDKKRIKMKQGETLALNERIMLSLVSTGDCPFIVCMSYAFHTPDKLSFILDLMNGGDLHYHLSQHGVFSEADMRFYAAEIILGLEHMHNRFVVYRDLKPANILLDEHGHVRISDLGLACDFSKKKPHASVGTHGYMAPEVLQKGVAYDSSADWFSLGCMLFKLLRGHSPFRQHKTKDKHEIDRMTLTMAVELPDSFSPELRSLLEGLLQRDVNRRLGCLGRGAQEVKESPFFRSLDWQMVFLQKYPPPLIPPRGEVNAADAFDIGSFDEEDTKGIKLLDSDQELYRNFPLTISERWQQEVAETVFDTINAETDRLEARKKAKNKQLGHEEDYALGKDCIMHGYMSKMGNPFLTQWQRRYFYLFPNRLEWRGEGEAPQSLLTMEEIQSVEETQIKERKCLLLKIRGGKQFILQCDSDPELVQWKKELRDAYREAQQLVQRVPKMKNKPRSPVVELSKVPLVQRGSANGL
# [10] = biological target: Beta-2 adrenergic receptor (Homo sapiens) (UniProt P07550); test: beta2AR agonists driving receptor internalization, pilot screen, cell-based, FAP fluorogen, flow cytometry, validation set (AID 504459;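 active means percent response above 42, roughly 3 SD of non-fluorescent test compounds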;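 further: agonist-driven loss of surface beta2AR via internalization measured by FAP dye flow cytometry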); settings: Am2.2-beta2AR cells, FAP surface receptor flow cytometry; at 10 µM; stronger effect = higher value
# Sequence of Beta-2 adrenergic receptor (Homo sapiens) (P07550 whole entry, looked up): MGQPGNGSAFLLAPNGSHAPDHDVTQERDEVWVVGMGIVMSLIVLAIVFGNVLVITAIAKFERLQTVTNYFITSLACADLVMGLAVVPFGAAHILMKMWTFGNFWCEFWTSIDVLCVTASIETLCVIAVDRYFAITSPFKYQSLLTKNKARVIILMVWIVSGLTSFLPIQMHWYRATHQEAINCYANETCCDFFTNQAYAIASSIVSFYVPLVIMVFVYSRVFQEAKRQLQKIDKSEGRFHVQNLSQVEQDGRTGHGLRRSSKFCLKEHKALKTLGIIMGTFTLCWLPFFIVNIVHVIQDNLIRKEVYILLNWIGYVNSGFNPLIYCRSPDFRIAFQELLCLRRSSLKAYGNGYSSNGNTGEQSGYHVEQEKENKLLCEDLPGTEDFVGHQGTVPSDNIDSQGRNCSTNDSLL
# [11] = biological target: AP-2 complex subunit beta (Homo sapiens) (UniProt P63010); test: inhibitors of arrestin peptide binding to AP2, pilot screen, biochemical, validation set, GST-AP2 beads, flow cytometry (AID 504541;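 active means inhibition above 54%, about 3 SD of non-fluorescent compounds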;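 further: AP2 carries R879A mutation and is captured from E. coli lysate; bead-bound FITC arrestin peptide fluorescence measuring arrestin peptide binding to AP2; 0% = DMSO wells and 100% = excess unlabeled arrestin peptide control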); settings: FITC arrestin peptide, at 10 µM, stronger effect = higher value, AP2 beta2 appendage fragment, R879A mutant
# Sequence of AP-2 complex subunit beta (Homo sapiens) (P63010 whole entry, looked up, the tested form may be a part, one chain of several): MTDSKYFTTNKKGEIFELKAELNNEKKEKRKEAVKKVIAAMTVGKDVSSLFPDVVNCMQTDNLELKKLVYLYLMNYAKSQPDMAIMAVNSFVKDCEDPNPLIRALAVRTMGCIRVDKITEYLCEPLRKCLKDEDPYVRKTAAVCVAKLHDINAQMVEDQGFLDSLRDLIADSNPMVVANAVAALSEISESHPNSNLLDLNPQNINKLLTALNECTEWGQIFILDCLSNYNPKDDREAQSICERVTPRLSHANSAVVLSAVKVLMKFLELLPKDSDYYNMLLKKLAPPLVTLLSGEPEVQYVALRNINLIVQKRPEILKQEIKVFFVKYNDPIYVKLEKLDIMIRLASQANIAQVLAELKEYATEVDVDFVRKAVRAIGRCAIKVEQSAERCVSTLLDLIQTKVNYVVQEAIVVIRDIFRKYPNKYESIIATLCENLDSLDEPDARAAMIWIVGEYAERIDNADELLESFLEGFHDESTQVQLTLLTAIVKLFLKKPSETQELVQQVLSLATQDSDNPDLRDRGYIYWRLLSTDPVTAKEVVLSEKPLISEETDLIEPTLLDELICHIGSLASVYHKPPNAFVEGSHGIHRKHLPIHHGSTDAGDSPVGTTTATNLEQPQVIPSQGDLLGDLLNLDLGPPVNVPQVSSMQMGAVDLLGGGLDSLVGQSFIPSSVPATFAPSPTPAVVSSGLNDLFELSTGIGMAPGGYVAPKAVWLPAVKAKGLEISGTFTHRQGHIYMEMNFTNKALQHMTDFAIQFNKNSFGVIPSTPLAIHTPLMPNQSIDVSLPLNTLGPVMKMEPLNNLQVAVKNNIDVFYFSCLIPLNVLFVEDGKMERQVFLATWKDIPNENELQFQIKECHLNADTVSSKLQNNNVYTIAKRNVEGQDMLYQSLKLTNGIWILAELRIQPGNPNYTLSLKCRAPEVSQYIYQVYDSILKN
# [12] = yeast V-ATPase proton transport modulators, S. cerevisiae, pHLuorin, HTS validation (AID 504600; in the data active means response above about 15%;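 further: plate controls were DMSO for no effect and reference compound for full effect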); settings: S. cerevisiae pHLuorin cytosolic pH, at 10 µM, stronger effect = higher value
# [13] = system: anti-desmoglein-3 scFv antibody binding to human DSG3; test: inhibitors of anti-DSG3 scFv binding to DSG3, pilot screen, biochemical, validation compound set, bead-based, flow cytometry (AID 588368;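 active means binding below the plate cutoff, the plate median minus 3 SD, with a reading above zero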;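 further: signal is the median channel fluorescence of bead-bound GFP antibody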); settings: Protein G beads, DSG3-Fc, scFv-GFP binding, at 10 µM, stronger effect = lower value
# [14] = inhibitors of fungal efflux pumps CDR1, CDR2, MDR1, pilot screen, validation compound set, multiplex, phenotypic (AID 588506;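 active means efflux inhibition above 0.42, the validation set average plus 4 SD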;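 further: Nile Red retained in cells so higher fluorescence means more efflux inhibition; 0 = negative control wells and 1 = enniatin B 25 µM full block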); settings: S. cerevisiae pump-expressing triplex, Nile Red efflux flow cytometry; at 10 µM; stronger effect = higher value; the pumps come from Candida albicans
# [15] = biological target: ATP-binding cassette sub-family B member 6 (Homo sapiens) (UniProt Q9NP58); test: ABCB6 transporter inhibitors, pilot screen, K562-ABCB6 cells, flow cytometry, validation set (AID 588550;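 active means inhibition above the screen-wide mean plus 3 SD, about 51%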;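 further: 0% = DMSO wells and 100% = benzethonium chloride 70 µM positive control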); settings: K562-ABCB6 porphyrin accumulation, 1 h, at 10 µM, stronger effect = higher value
# Sequence of ATP-binding cassette sub-family B member 6 (Homo sapiens) (Q9NP58 whole entry, looked up): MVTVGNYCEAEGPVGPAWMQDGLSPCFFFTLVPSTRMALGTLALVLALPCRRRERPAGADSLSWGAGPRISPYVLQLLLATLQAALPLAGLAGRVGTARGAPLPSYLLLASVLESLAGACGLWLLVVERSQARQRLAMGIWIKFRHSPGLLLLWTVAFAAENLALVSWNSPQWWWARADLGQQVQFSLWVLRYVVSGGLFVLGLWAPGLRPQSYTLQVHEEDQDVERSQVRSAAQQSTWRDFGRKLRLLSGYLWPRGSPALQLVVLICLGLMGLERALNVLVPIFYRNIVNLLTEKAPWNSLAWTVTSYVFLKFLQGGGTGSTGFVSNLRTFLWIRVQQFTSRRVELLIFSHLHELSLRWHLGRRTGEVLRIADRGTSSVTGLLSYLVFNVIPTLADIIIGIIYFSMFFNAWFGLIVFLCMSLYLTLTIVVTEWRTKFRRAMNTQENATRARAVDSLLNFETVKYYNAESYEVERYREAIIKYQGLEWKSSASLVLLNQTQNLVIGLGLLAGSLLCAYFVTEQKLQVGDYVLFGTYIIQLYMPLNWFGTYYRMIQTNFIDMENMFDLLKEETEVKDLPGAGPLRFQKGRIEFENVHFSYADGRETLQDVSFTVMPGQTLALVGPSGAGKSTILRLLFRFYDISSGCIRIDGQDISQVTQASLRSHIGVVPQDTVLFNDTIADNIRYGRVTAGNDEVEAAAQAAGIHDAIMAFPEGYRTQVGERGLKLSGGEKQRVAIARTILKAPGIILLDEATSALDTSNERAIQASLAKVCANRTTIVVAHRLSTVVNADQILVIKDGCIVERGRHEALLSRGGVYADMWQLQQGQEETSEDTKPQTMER
# [16] = promoters of myeloid differentiation in arrested cells, primary screen, cell-based, GFP/MAC1 double positive, flow cytometry, validation set (AID 588685;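 active means differentiation response of at least 50%, scaled between solvent and reference control, from cells with both markers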;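 further: compound exposure lasts four days before antibody staining and flow analysis; 0% = DMSO wells and 100% = 5 µM fulvestrant positive control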); settings: ER-HoxA9 marrow cells, stronger effect = higher value, normalized: vehicle 0, fulvestrant 100
SMILES,percent of DMSO control GFP [1],GFP response vs DMSO [2],percent response of DMSO control [3],GFP response vs DMSO [4],"GFP response, % of DMSO [5]",double positive events [6] [%],vesicle binding response [6],inhibition [7],superoxide response (% of plate) [8],aptamer binding inhibition [9],response [10],inhibition [11],response [12],binding (% of control) [13],efflux inhibition (fraction of control) [14],inhibition [15],differentiation response [16]
O=C(NCCc1c[nH]c2ccccc12)OCCSS(=O)(=O)O,101% (inactive),101% (inactive),108% (inactive),102% (inactive),100% (inactive),66.8,1060% (inactive),-6.68% (inactive),106% (inactive),3% (inactive),-2.85% (inactive),-1.88% (inactive),3.36% (inactive),99.7% (inactive),-0.07 (inactive),7% (inactive),2.2% (inactive)
CCc1ccc(/C=C2\Oc3cc(OC(=O)N4CCOCC4)ccc3C2=O)cc1,98.7% (inactive),99.6% (inactive),83.4% (inactive),125% (inactive),79.8% (inactive),64.9,164% (inactive),11.7% (inactive),173% (inactive),4% (inactive),-17.4% (inactive),-5.57% (inactive),1.83% (inactive),99.3% (inactive),0.29 (inactive),0% (inactive),6.83% (inactive)
O=C(CC1(O)C(=O)Nc2ccccc21)c1ccccc1O (stereo not drawn),100% (inactive),104% (inactive),97.8% (inactive),103% (inactive),101% (inactive),61.5,195% (inactive),-6.68% (inactive),102% (inactive),3% (inactive),5.92% (inactive),-2.48% (inactive),17.1% (active),99.5% (inactive),-0.04 (inactive),3% (inactive),12.9% (inactive)
CC1(C#CC[N+]2(C)CCCCC2)CCC2C(O1)c1ccccc1OC2(C)C (stereo not drawn),103% (inactive),102% (inactive),107% (inactive),91.5% (inactive),106% (inactive),60.2,95.6% (inactive),-6.45% (inactive),101% (inactive),-11% (inactive),5.86% (inactive),-11.4% (inactive),2.59% (inactive),101% (inactive),0.07 (inactive),-6% (inactive),-10.4% (inactive)
CC(C)COC(=O)C1C(=O)CC(C)(O)C(C(=O)OCC(C)C)C1c1cccnc1 (stereo not drawn),90.4% (inactive),118% (inactive),102% (inactive),74.3% (inactive),88.4% (inactive),59.8,203% (inactive),8.4% (inactive),113% (inactive),2% (inactive),-11.2% (inactive),2.38% (inactive),2.35% (inactive),102% (inactive),-0.06 (inactive),18% (inactive),-3.28% (inactive)
CN(C)CCOC(c1ccccc1)c1ccccc1 (tested in a mixture with another compound),103% (inactive),99.3% (inactive),98.9% (inactive),91.4% (inactive),96.4% (inactive),58.3,138% (inactive),13% (inactive),91.9% (inactive),3% (inactive),-5.43% (inactive),-10.1% (inactive),-1% (inactive),93.3% (inactive),0.27 (inactive),2% (inactive),5.13% (inactive)
CN(C)[C@@H]1C(=O)C(C(N)=O)=C(O)[C@@]2(O)C(=O)C3=C(O)c4c(O)ccc(Cl)c4[C@@H](O)[C@H]3C[C@@H]12,104% (inactive),105% (inactive),98.3% (inactive),104% (inactive),109% (inactive),59.2,122% (inactive),-7.93% (inactive),96% (inactive),10% (inactive),-15.7% (inactive),10.7% (inactive),-7.23% (inactive),101% (inactive),-0.17 (inactive),-10% (inactive),8.8% (inactive)
CC(OC(=O)c1cc(=O)[nH]c2ccccc12)C(=O)c1ccccc1 (stereo not drawn),99.6% (inactive),101% (inactive),106% (inactive),107% (inactive),105% (inactive),58.9,174% (inactive),-15.8% (inactive),96.4% (inactive),-2% (inactive),1.78% (inactive),-9.56% (inactive),0.61% (inactive),106% (inactive),-0.61 (inactive),41% (inactive),-4.57% (inactive)
COc1ccc(OC(C)C(=O)Nc2ccccc2F)cc1 (stereo not drawn),102% (inactive),99.7% (inactive),102% (inactive),108% (inactive),99.3% (inactive),58.4,151% (inactive),25.7% (inactive),90.6% (inactive),0% (inactive),6.77% (inactive),-5.67% (inactive),0.03% (inactive),104% (inactive),-0.15 (inactive),8% (inactive),-6.03% (inactive)
